# From PubChem
# A selection: hits, their analogues and other compounds. The true share with any hit is near 3.7%.
# HTT ATP protect: protects HTT-Q103 PC12 cells, measured by ATP; PC12 HTT-Q103 induced, cytoprotection, ATP luminescence, 40 h; Potency, µM (top dose mostly 56.4 µM), without a hit: cytoprotection (ATP increase), actives largely listed as activators; 0.14% of 230,000 active; note: % of control where 0% means no effect; nearly all actives have a fitted effect of over 45% in size
#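 Compounds added alongside 100 nM tebufenozide, which induces toxic Q103 huntingtin exon 1-GFP in stable PC12 cells; surviving cells quantified by luminescent ATP measurement. Medium: phenol red-free DMEM, 5% equine and 5% calf serum.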
# Tau fibril ThT: blocks human tau fibril formation measured by thioflavin T; AID 1460; 2.1% of 270,000 active; Potency, µM (titrated, usually from 57.4 µM), for the others: at the top dose activity, negative = inhibition, actives largely listed as inhibitors; recombinant tau K18 P301L, heparin-induced fibrillization, ThT fluorescence; P10636; note: % is set by controls: 0 for no effect and ±100 for the full control effect; nearly all actives have a fitted effect of over 55% in size
# Target sequence (P10636 561-689 P618L limits assumed): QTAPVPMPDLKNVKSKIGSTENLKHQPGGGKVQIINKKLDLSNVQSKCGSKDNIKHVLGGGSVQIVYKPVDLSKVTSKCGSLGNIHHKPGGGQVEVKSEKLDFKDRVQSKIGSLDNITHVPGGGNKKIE
#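 Recombinant human tau K18 fragment […] carrying P301L, 15 uM unlabeled plus 0.24 uM Alexa 594-labeled, was fibrillized with 20 uM heparin in 100 mM sodium acetate pH 7 for 6 hr at 37 C; 30 uM ThT fluorescence read after 1 hr.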
# Tau FP inhib: blocks human tau fibril formation measured by polarization; 0.39% of 280,000 active; Potency, µM (titrated, usually from 57.7 µM), inactives show at the highest dose activity, negative = inhibition, usual class: inhibitors; K18 P301L tau heparin fibrillization, Alexa594 FP, 6 h; P10636; note: % is set by controls: 0 for no effect and ±100 for the full control effect; nearly all actives have a fitted effect of over 55% in size
#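 Heparin (20 uM) drove fibril formation of recombinant tau K18 P301L, 15 uM unlabeled with 0.24 uM Alexa 594 label, for 6 hr at 37 C in 100 mM sodium acetate pH 7. Fluorescence polarization (555/632 nm) read 1 hr after 30 uM ThT.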
# HttQ103 aggreg: mutant huntingtin aggregation inhibition | AID 1688 | PC12 HttQ103-GFP aggregates, Acumen cytometry, 40 h | 1.1% of 220,000 active | Potency, µM (series often up to 46.1 µM), for inactives: at the highest dose activity change, negative = inhibition, hits mostly inhibitors; note: % is set by controls: 0 for no effect and ±100 for the full control effect; nearly all actives have a fitted effect of over 60% in size
#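 Steps: seed 1500 PC12 HTTQ103-GFP cells/well; add tebufenozide, 100 nM final; add compound titration; add ATPLite reagent; quantify GFP aggregates by laser scanning cytometry.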
# Tau fluor cs: counter-screen for tau fibril formation inhibitors; Potency, µM (series often up to 57.7 µM), for inactives: top-dose activity change, negative = decrease; tau K18 P301L Alexa594 fluorescence, heparin fibrillization; 0.93% of 280,000 active; AID 1463; note: % is set by controls: 0 for no effect and ±100 for the full control effect; nearly all actives have a fitted effect of over 55% in size
#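 Human tau K18 P301L (15 uM unlabeled, 0.24 uM Alexa 594-labeled) in 100 mM sodium acetate pH 7 with 20 uM heparin, 6 hr at 37 C. ThT 30 uM added, 1 hr ambient; Alexa 594 FP and total fluorescence read at 555/632 nm.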
# * marks the source's active call; other numbers are inactive results; ? = inconclusive; . = no result shown; [ ] = dose if it differs, or a comment. Calls come from the whole dose curve; as a rule, active = well fitted curve in the direction sought with a large enough effect; inconclusive = small, poorly fitted or top-dose-only effect, or another doubt; inactive = no such curve, though single readings can be large; an effect the other way counts as inactive or inconclusive. Potency is the fitted concentration of half-maximal effect.
SMILES,HTT ATP protect,Tau fibril ThT,Tau FP inhib,HttQ103 aggreg,Tau fluor cs
CC1=NN(c2nc(-c3ccc(C)cc3)cs2)C(=O)C1N=Nc1ccccc1O (stereo not given),-60%[10 µM],2µM*,11%,-33%[9.22 µM],?
Cc1ccc(C)c(NS(=O)(=O)c2cc3c(cc2Cl)NC(=O)CO3)c1,.,-17%,2%,.,14µM*[quencher]
CCC1CCCCN1C(=O)CSc1nc2ccsc2c(=O)n1Cc1ccccc1 (stereo not given),-33%,-4%,7%,16µM*,-14%
COc1ccccc1CNc1ncnc2ccc(-c3ccc(N(C)C)cc3)cc12,-69%,11µM*,?,.,10µM*[quencher]
COC(=O)C1=C(C(=O)OC)[C@@H]2N(C)c3ccc(OC)cc3[C@@]23C[C@@H](C(=O)OC)N(S(=O)(=O)c2c(C)noc2C)C3=N1,10%[10 µM],-8%[11.5 µM],6%[11.6 µM],.,-15%[11.6 µM]
Cc1ccc(Cl)cc1Nc1nc(-c2sc(NC(=O)C(C)(C)C)nc2C)cs1,-36%,?,3%,-29%,?
COc1ccc(CC(=O)c2c(O)cc(O)cc2O)cc1OC,17%,-12%,7%,-1%[9.22 µM],?
CCN(CC)c1ccc(/C=C(\C#N)C(N)=S)cc1,1%[10 µM],4.5µM*,-2%,16%[9.22 µM],?
CC(=O)N1CCN(c2ccc(NCc3ccc4c(c3)OCO4)cc2)CC1,-16%,16µM*,?,10%,?
CCCCc1nc2c(c3c1C[C@H](C)OC3)CN(C(=O)N[C@H](C(=O)OC)C(C)C)CC2,5%[10 µM],2%[11.5 µM],-6%[11.6 µM],.,-2%[11.6 µM]
COCCCNC(=O)c1ccc(Cn2c(=O)c3cccn3c3cccnc32)cc1,.,-8%,-7%,.,-15%
Cc1cccc(NC(=S)N/N=C/C(C)c2ccccc2)c1C (stereo not given),-5%,?,-2%,1%,-12%
CC(C)c1ccc(NC(=O)C(c2ccc3c(c2)OCO3)N2CCCCC2)cc1 (stereo not given),-31%,-8%,-1%,?,-17%
Cc1cc(N2CCOCC2)nc2ccc(NC(=O)CCC(=O)N3CCC(C)CC3)cc12,-11%,-8%,-7%,-10%,-13%
COC(=O)C(C(=O)OC)C1O[C@@]23COCCC2(C)C3c2ccccc21 (stereo not given in full),-11%[10 µM],-20%[11.5 µM],4%[11.6 µM],.,-22%[11.6 µM]
Oc1ccc(N=Cc2ccc(-c3cccs3)s2)cc1,2%,7.9µM*,14µM*,?,?
Oc1ccc(C=Nc2ccc(N3CCOCC3)cc2)c(O)c1,-21%,16µM*,?,29%,?
Cc1cc(C(=O)N/N=C/c2ccc(O)c([N+](=O)[O-])c2)n[nH]1,6%[10 µM],?,-5%,-15%,-7%
COc1cc(/C=C/C(=O)c2ccc(C)c([N+](=O)[O-])c2)cc(OC)c1O,7%[10 µM],6.3µM*,7%,?,?
O=C(c1cnn(-c2ccccc2)c1)c1ccccc1O,2%[10 µM],?,-1%,11µM*,-18%
CC(C)[n+]1ccn(C2=C([O-])c3ccccc3C(=O)/C2=N\S(=O)(=O)c2ccccc2)c1,-9%[10 µM],?,-10%,-2%[9.22 µM],-10%
Cc1ccc2nc(Cl)c3nnnn3c2c1,-98%[10 µM],?,-5%,3.5µM*,1%
Cn1c(-c2ccc(F)cc2)cnc1SCC(=O)Nc1ccccc1,15%[10 µM],-6%,10%,10%[9.22 µM],-5%
O=C(CCCc1cccs1)Nc1nc2c(s1)CCCC2,.,?,7%,0.028µM*,-14%
COc1cc([N+](=O)[O-])cc(/C=N/NC(=O)c2ccc(NC(=O)c3ccc(C)cc3)cc2)c1O,-75%,2µM*,15%,?,?
SMILES,HTT ATP protect,Tau fibril ThT,Tau FP inhib,HttQ103 aggreg,Tau fluor cs
COc1ccccc1N=c1oc2cc(O)ccc2cc1C(N)=O,-44%,?,5%,?,-25%
Cc1ccc(C2=CC(c3ccc(N(C)C)cc3)n3nnnc3N2)cc1 (stereo not given),-22%,?,4%,10µM*,-23%
CC(=O)C1=C(c2ccccc2)N(C(C)=O)n2c(nnc2C2CCCCC2)S1,.,?,-17%,.,-11%
Cc1ccc2oc(-c3cc(NC(=O)c4ccco4)ccc3Cl)nc2c1,.,-11%,?,.,?
Cc1nn(-c2ccccc2)c(N)c1Sc1ccccc1[N+](=O)[O-],2%[10 µM],-15%,-5%,3.5µM*,-22%
COc1cc(CNc2ccc3[nH]c(=O)[nH]c3c2)cc(Cl)c1OCC(=O)NC(C)(C)C,-4%[0.074 µM],11µM*,?,-8%,?
O=C(Nc1ccc2c(c1)CCC2)C1CCCN(c2ncccn2)C1 (stereo not given),-22%[10 µM],-7%,2%,9%,-14%
CCOC(=O)C1=C(C)Nc2ccc(C)cc2S1,-12%,16µM*,-8%,4%,?
CC#CCN1c2ccccc2[C@]23C[C@@H](C(=O)OC)N(S(=O)(=O)c4ccc([N+](=O)[O-])cc4)C2=NC(C(=O)OC)=C(C(=O)OC)[C@H]13,5%[10 µM],-13%[11.5 µM],0%[11.6 µM],.,-24%[11.6 µM]
O=S(=O)(c1cccc(C(F)(F)F)c1)N1CCC(c2cc(-c3cccc4ccccc34)n[nH]2)CC1,-74%,0%,0%,1µM*,-19%
COc1ccc(CC(=O)Nc2nc(-c3cccc([N+](=O)[O-])c3)cs2)cc1,.,1%,1%,47%,?
COc1cc(CNc2ccc(N3CCCC3)cc2)ccc1OCc1ccccc1F,-2%[10 µM],4%,1%,26%,6%
CC1=CC(C#N)(C#N)C(C#N)(C#N)C(c2ccccc2)N1 (stereo not given),2%,?,-8%,-14%,-27%
CCOC(=O)c1cc(C)n(CC2CCC(C(=O)Nc3ccc(Cl)cc3)CC2)c1C (stereo not given),.,-3%,-3%,.,-21%
O=C(Cn1c(=O)n(Cc2nc(-c3ccccc3)no2)c(=O)c2cc3c(cc21)OCO3)Nc1ccccc1,.,16%,28µM*,.,-27%
COCC(C)N1C(=O)Cc2c1nc(N)c1c(N)nc(N3CCN(c4ccccc4F)CC3)c(C#N)c21 (stereo not given),-12%,25µM*,?,18%,?
CCOc1ccc(NS(=O)(=O)c2ccc3[nH]c4c(c3c2)CCCCC4)cc1,.,-6%,10%,.,14µM*[quencher]
Nc1ccc(O)cc1C(=O)OCC(=O)c1ccc(C2CCCCC2)cc1,-34%[10 µM],?,-1%,?,13µM*[quencher]
COc1cc(NC(=O)c2cc3c(s2)-c2ccccc2OC3)cc(OC)c1OC,.,?,9%,.,6.3µM*[quencher]
Cc1cc(=O)oc2c(OS(C)(=O)=O)c(OS(C)(=O)=O)ccc12,18%[10 µM],.,.,.,.
N=C1/C(=C\c2coc3ccc(O)cc3c2=O)C(=O)N=C2SC=CN12,2%[10 µM],13µM*,-14%,-3%[9.22 µM],?
CCN=c1scc(-c2ccco2)n1/N=C/c1ccc(O)cc1,-2%[10 µM],7.1µM*,8%,?,14µM*[quencher]
Cc1ccc(NC(=O)CC2Nc3cccc4cccc(c34)NC2=O)cc1 (stereo not given),.,14µM*,?,.,14µM*[quencher]
c1ccc(Nc2nnc(SCc3cccc4ccccc34)s2)cc1,19%[10 µM],-10%,-10%,14%,16µM*[quencher]
CCOC(=O)c1nnc(-c2ccc(C)cc2)nc1Oc1ccccc1Cl,.,?,1%,22µM*,?
